The panel holds about 79,000 compounds, 15% with a hit somewhere; the sample as a whole holds those more often. Unmarked numbers belong to inactive results. Calls of active or inactive are those of the source. Rule as the data show it: active = growth inhibition above about 70%; inactive = the rest.
Experiment: NCI Yeast Anticancer Drug Screen. Data for the sgs1 mgt1 strain (AID 161);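 also: 0% = growth of cultures given vehicle only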
Details: S. cerevisiae sgs1 mgt1 strain, at 50.0 µM, hits give high values
Outline: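 Test agents were incubated with a DNA-repair-mutant yeast strain. Growth was then read and compared against vehicle-treated controls.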

SMILES	growth inhibition
CCNC(CCCC1CCCCC1)C(=O)O (stereo not given)	-3.5%
O=C(Nc1ccc(Cl)cc1)Nc1nnc2nc(C3(c4nc5nnc(NC(=O)Nc6ccc(Cl)cc6)n5[nH]c4=O)CCCC3=O)c(=O)[nH]n12	-11.7%
C=C(Br)CN1CCC2(c3ccccc3)C(=O)C([Se]c3ccccc3)CCC12 (stereo not given)	8.9%
O=C(NCCCCNCCCNC(=O)c1ccc([N+](=O)[O-])cc1)c1ccc([N+](=O)[O-])cc1	-11.1%
CCCCN=C(C)CC(=O)CC(=O)c1ccccc1	44.4%
CCc1cccc(C)c1NC(=O)CCc1nnc2s/c(=C\c3cccc4ccccc34)c(=O)n12	19.8%
COC(=O)C(C(=O)C(=O)Nc1ccc(C)cc1)c1nc2ccc([N+](=O)[O-])cc2[nH]c1=O (stereo not given)	0.8%
CCCCCCC(=O)/C=C/c1ccccc1OC	-3.55%
Clc1ccc(OCCBr)cc1	29.4%
NC(CCC(=O)NC(CSCNC(=O)Nc1ccc(Cl)cc1)C(=O)NCC(=O)O)C(=O)O (stereo not given)	-1.65%
C=C1N(C)c2ccccc2C1(C)C	-12.2%
CCCCC1(N=[N+]=[N-])C(=O)c2cccc3c2N(CCC3)C1=O (stereo not given)	29.9%
COC(=O)c1ccc(OC(=O)Nc2cccc(C(C)=O)c2)cc1	10.6%
CCCCCNC(=S)NNC(N)=O	-12.8%
c1ccc2c(c1)ccc1c2c[n+](CCCCCCCC[n+]2cc3c4ccccc4ccc3c3ccccc32)c2ccccc12	87.5% (active)
